Test results from article PMC4336329 (PLoS ONE, 2015).
In all, about 310,000 compounds went through this assay and about 14,000 (4.5%) showed an effect of 50% or more. The effect is printed as a negative number. The sample holds strong results, similar compounds and a random draw of the others, so the mix is not that of the screen.

Biological target: human ether-à-go-go-related gene (hERG) potassium channel (human, UniProt Q12809)
Test: primary screen, population patch clamp on CHO cells stably expressing hERG; higher = less effect of the substance
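Note: peak tail current of the secondary pulse compared with the same well before compound.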

Sequence of human ether-à-go-go-related gene (hERG) potassium channel (Q12809 whole entry, looked up): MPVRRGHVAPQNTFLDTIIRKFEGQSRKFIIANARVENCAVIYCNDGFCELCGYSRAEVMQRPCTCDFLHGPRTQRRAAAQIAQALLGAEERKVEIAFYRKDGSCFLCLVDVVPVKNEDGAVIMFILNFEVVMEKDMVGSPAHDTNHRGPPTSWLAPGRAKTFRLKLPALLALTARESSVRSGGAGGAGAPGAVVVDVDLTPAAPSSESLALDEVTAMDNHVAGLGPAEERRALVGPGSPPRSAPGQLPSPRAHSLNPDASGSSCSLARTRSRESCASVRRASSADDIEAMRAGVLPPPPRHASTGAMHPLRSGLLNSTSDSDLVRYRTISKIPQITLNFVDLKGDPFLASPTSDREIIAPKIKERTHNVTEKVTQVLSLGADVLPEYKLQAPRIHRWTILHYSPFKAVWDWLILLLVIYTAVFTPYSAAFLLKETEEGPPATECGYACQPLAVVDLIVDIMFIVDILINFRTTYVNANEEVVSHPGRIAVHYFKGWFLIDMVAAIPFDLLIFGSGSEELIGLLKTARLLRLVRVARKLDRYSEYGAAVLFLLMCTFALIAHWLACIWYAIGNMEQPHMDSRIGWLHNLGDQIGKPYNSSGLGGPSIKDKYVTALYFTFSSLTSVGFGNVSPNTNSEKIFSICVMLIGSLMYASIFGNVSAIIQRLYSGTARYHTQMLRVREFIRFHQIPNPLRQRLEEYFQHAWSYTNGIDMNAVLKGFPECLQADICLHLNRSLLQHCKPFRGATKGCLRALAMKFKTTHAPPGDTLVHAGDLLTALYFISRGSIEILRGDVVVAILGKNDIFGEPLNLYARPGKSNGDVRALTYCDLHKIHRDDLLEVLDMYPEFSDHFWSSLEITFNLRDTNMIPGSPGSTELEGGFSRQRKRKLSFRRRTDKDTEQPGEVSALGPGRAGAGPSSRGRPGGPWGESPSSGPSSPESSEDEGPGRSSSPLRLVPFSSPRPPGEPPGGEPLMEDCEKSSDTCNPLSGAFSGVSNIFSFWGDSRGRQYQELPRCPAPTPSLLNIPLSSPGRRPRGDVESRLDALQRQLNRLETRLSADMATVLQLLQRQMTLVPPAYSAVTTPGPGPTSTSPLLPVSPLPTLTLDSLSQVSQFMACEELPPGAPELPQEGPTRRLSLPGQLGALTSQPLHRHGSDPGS

SMILES | hERG current change (%, negative = inhibition) at 10uM [%]
CC(=O)Nc1cc(C(=O)N2CCC3(CC2)OCCO3)ccc1Sc1ccc(C)cc1 | -16
Cc1ccccc1C(=O)Nc1ccc2c(c1)OCCO2 | 6.96
Nc1nc(Sc2ncccc2[N+](=O)[O-])n[nH]1 | 3.27
c1ccc(Cc2nnc(N3CCCCC3)c3ccccc23)cc1 | -26.7
COc1ccc(N(CC(=O)NC2CCCC2)C(=O)c2ccc(C)s2)cc1OC | 15.8
O=P(CCCCCCCCCP(=O)(c1ccccc1)c1ccccc1)(c1ccccc1)c1ccccc1 | -56.1
CCCN1CCC(NC(=O)C2CCCCC2C(=O)O)CC1 (stereo not drawn) | -1.65
CCN(CC(=O)Nc1ccccc1OC)C(=O)c1ccccc1Sc1ccccc1C#N | 8.48
Cc1nc2ncnn2c(N2CCN(c3cccc(C(F)(F)F)c3)CC2)c1C | -64.1
CC1CCCN(C(=O)C2CCCN(S(=O)(=O)c3cccc4nsnc34)C2)C1 (stereo not drawn) | 2.02
CS(=O)(=O)Nc1ccccc1C(=O)N1CCOCC1 | 16.4
O=C(c1cc([N+](=O)[O-])cc([N+](=O)[O-])c1)N1CCN(C(=O)c2ccco2)CC1 | -65.3
O=C(O)/C=C/C(=O)c1ccc(O)cc1 | 2.05
O=C(Cc1cccc2ccccc12)Nc1ccc2c(c1)C(=O)NC2=O | 9.52
CCc1ccc2[nH]c(=O)c(CN(CCCN3CCOCC3)C(=O)Nc3ccc(Cl)cc3)cc2c1 | -65.6
COc1cc2c(cc1OC)C(CC(=O)O)N(C(=O)CC1CCCC1)CC2 (stereo not drawn) | 20.6
Br.CCCCn1c(=N)n(CC(=O)C(C)(C)C)c2ccccc21 | -55
CCOc1ccc2oc(C(=O)N3CCN(c4ccccn4)CC3)c(C)c2c1 | -34.3
O=C(NCCNC1CCC(c2ccccc2)CC1)c1ccc(F)cc1 (stereo not drawn) | -58.3
COc1ccc(C2C(C#N)=C(N)OC3=C2C(=O)CCC3)cc1Cn1nc(C)c([N+](=O)[O-])c1C (stereo not drawn) | -13.3
Cn1c(=O)[nH]c(=O)c2c1nc(Br)n2Cc1cccc(Br)c1 | 15.1
Cl.OCCNCc1ccc(OCc2ccc(Cl)cc2Cl)cc1 | -45.8
NC(=O)c1ccsc1NC(=O)CS(=O)(=O)c1ccc(Cl)cc1 | -75.7
O=C(O)c1ccc(/C=N/NC(=O)C2CC2(c2ccccc2)c2ccccc2)cc1 (stereo not drawn) | 17.9

SMILES | hERG current change (%, negative = inhibition) at 10uM [%]
Cc1cccc(OCC(=O)OCC(=O)N2CCN(C(=O)c3ccco3)CC2)c1C | -31.8
Cc1cc(NC(=O)CSc2nc(-c3cccs3)nc3ccccc23)no1 | 14.7
Clc1ccc(N2CCCCCC2)nn1 | 4.93
COc1ccc(S(=O)(=O)N2CCC3(CC2)OCCN3S(=O)(=O)c2ccc(OC)cc2)cc1 | -24.1
CCOC(=O)N1CCN(CCC(=O)Nc2ccc(C)cc2)CC1 | 4.65
C=CCNc1scc(-c2ccccc2)[n+]1CC=C.[Br-] | -21.4
CC(=O)c1cccc(NC(=O)CSc2nc(=O)n(CCN3CCOCC3)c3c2CCC3)c1 | -17.6
CCc1cc(OCCCCNCc2ccccc2)ccc1Cl.O=C(O)C(=O)O | -25.6
O=S(=O)(Cc1ccccc1)NCC1CCCN(Cc2ccc(F)c(F)c2)C1 (stereo not drawn) | -44.2
CCOC(=O)Nc1cccc(C(=O)O)c1 | 8.63
CCN(CC(=O)NCC(=O)Nc1cccc(C)c1C)Cc1ccccc1 | 5.6
Nc1nc(CN2CCN(c3ccccc3F)CC2)nc(Nc2ccc3c(c2)OCCO3)n1 | -74.4
COc1ccc(C2=NN(C(=O)CN3CCCC3)C(c3ccc(OC)cc3)C2)cc1 (stereo not drawn) | -40.7
Cc1ccc(NC(=O)CCN2CCN(C)CC2)cc1.Cl | 10.6
CCOC(=O)c1c(NC(=S)Nc2ccccc2)sc2c1CCN(C)C2 | -74.2
CCOC(=O)N1CCN(c2cc(C)nc3nc(C)nn23)CC1 | -32.9
CC(C)C(=O)Nc1cccc(NC(=O)c2cccc(Br)c2)c1 | -52.1
COc1ccc(C(CCNCc2ccc(N(C)C)cc2)c2ccccc2OC)cc1 (stereo not drawn) | -71.1
CCOC(=O)C1(Cc2ccc(Cl)cc2)CCN(Cc2cn(CC)nc2C)CC1 | -67.7
Cc1cnc(C(=O)N2CCCC(N3CCN(c4ccccc4C)CC3)C2)cn1 (stereo not drawn) | 1.27
CCOC(=O)N1CCN(CCC(=O)Nc2ccc(F)c(F)c2)CC1 | 0.204
N#C/C(=N\Nc1ccc(Br)cc1)C(=N)N1CCOCC1 | -68.9
COc1cc(/C=N/NC(=O)c2cccc(NC(=O)c3ccccc3C)c2)ccc1O | -48.4
COc1ccc(NC(=O)CN2CCN(S(=O)(=O)N3CCCCCC3)CC2)cc1 | -71.7

SMILES | hERG current change (%, negative = inhibition) at 10uM [%]
O=C(c1cccc(S(=O)(=O)Nc2ccccc2F)c1)N1CCN(c2ccccc2F)CC1 | -21.5
Cc1ccc(S(=O)(=O)N2CCCCC2)cc1NC(=O)CSc1nnc(N)s1 | -20.2
Cc1cccc(N2CCN(CC(=O)N(C3CCCC3)C3CCS(=O)(=O)C3)CC2)c1C (stereo not drawn) | -13.3
N#Cc1ccc(OCCN2CCc3ccccc3C2)cc1 | -45.2
CCN(CC)CCOc1ccc2c(c1)C(=NO)c1cc(OCCN(CC)CC)ccc1-2.Cl | -16.4
Cc1ccc(N/C(N)=N/c2nc(C(F)(F)F)cc(C(F)(F)F)n2)cc1 | 18.9
CN(C)S(=O)(=O)c1ccc2c(c1)C(=NO)c1cc(S(=O)(=O)N(C)C)ccc1-2 | 14.7
Cl.O=C(CSc1nc2ccccc2[nH]1)N1CCN(C(=O)c2ccco2)CC1 | -23.4
Nc1nnc(CSCc2ccc(Cl)cc2Cl)s1 | 0.235
O=[N+]([O-])c1ccc(CN2CCN(c3nc4ccccc4s3)CC2)cc1 | -1.07
COc1cccc(CN2CCN(C(=O)c3cccs3)CC2)c1OC | -4.33
O=C(O)C(=O)O.O=[N+]([O-])c1ccc(OCCN2CCNCC2)cc1 | -76
C=CCN1C(=Nc2cccnc2)SCC1(O)c1ccc(C)cc1 (stereo not drawn) | 4.64
C=CCOc1ccccc1CNCc1cccnc1.Cl | 12.6
Cc1ccc(S(=O)(=O)N2CCN(CC(=O)N(CC(C)C)c3c(N)n(CC(C)C)c(=O)[nH]c3=O)CC2)c(C)c1 | 12.7
COc1ccc(CN2CCN(Cc3c[nH]c4ccccc34)CC2CCO)c(F)c1 (stereo not drawn) | -41.4
CCCOc1ccc(S(=O)(=O)NCCN2CCOCC2)c2ccccc12 | -23.3
COc1ccc(C2NC(=O)CCC2[N+](=O)[O-])c(OC)c1OC (stereo not drawn) | 12.2
CCCC(=O)Nc1ccc2c(c1)nc(CCN1CCN(c3ccccn3)CC1)n2C | -25.5
CCOc1ccc(NC(=O)Cn2cc(C(=O)CC)c3ccccc32)cc1 | 14.7
COc1ccc(CC(=O)NCCS(=O)(=O)N2CCN(c3ccccc3OC)CC2)cc1 | -17.1
Cc1ccc(C#N)c(SCc2ccccc2[N+](=O)[O-])n1 | 2.72
COc1ccccc1CNc1nc2nc(C)c(Cl)c(=O)n2[nH]1 | -2.39
N#Cc1ccc(CSc2nnc(-c3ccccc3)n2Cc2ccco2)cc1 | -26.8

SMILES | hERG current change (%, negative = inhibition) at 10uM [%]
Cc1ccc(CN(C)c2nc(-c3cccnc3)nc3ccccc23)o1 | 12.7
O=C1CCC(C(=O)NCCN2C(=O)S/C(=C\c3cccnc3)C2=O)=NN1 | 2.26
COc1ccc(NC(=O)COc2cccc(-n3cnnn3)c2)cc1 | -54.3
O=C(CSc1nnc(CNC(=O)c2ccco2)o1)Nc1ccc(OC(F)(F)F)cc1 | -52.6
O=C(NCCN1C(=O)S/C(=C\c2ccc(F)cc2)C1=O)C1CCN(S(=O)(=O)c2cccs2)CC1 | -7.1
Cc1cc(=O)oc2ccc(OCc3ccccc3)cc12 | 5.11
C[C@@H]1C(=O)O[C@H]2[C@H](O)[C@@]34[C@H]5C[C@@H](C(C)(C)C)[C@]36[C@@H](OC(=O)[C@@H]6O)O[C@@]4(C(=O)O5)[C@@]12O | 21.2
O=C(CCNC(=O)Cn1ccc2ccccc2c1=O)NCCCN1CCN(c2ccccc2F)CC1 | 10.1
C/C(=N\NC(=O)c1cc2ccccc2cc1O)c1cc2ccccc2o1 | 6.05
Cc1ccc(C)c(NC(=O)c2ccc3nccnc3c2)c1 | 2.6
Nc1nc(CN2CCCCCC2)nc(Nc2ccccc2)n1 | -61.4
COc1ccc(C(CNC(=O)c2ccc(C)c(S(=O)(=O)Nc3ccccc3OC)c2)N2CCCC2)cc1 (stereo not drawn) | -66.2
COc1cc([N+](=O)[O-])cc(/C=N/NC(=O)Cn2cncn2)c1O | 5.88
COc1ccc(C(CNC(=O)c2ccc(Cl)s2)N2CCOCC2)cc1 (stereo not drawn) | -18.2
COc1ccc(CCNC(=O)CSCc2ccc([N+](=O)[O-])cc2)cc1 | -44.8
CSc1ccc(CNC(C)C(O)c2ccccc2)cc1.Cl (stereo not drawn) | -51.4
CC(C)N(N=Nc1ccc([N+](=O)[O-])cc1)C(C)C | 8.18
Cc1ccc(S(C)(=O)=O)cc1C(=O)Nc1cccc(S(=O)(=O)N2CCCCCC2)c1 | -65.2
CCn1cc(C(=O)NCc2ccc3c(c2)OCO3)c(=O)c2cc(F)c(N3CCN(C(=O)c4ccco4)CC3)cc21 | -1.93
Cc1ccc(S(=O)(=O)N2C(=O)CCC2C(=O)Nc2ccc3c(c2)OCCO3)cc1 (stereo not drawn) | 10.6
COc1ccc2oc(C(=O)NCc3ccco3)c(C)c2c1 | 8.36
Cc1cc(C)n(CCc2nc(-c3cccs3)cs2)n1 | 3.48
CCN(C(=O)c1cc2c(=O)n3cccc(C)c3nc2n1CCCOC)C1CCCCC1 | -44.1
O=C(CSc1nnc(NC(=O)C2CC(=O)N(c3ccccc3)C2)s1)NCc1ccco1 (stereo not drawn) | 16.9
